Results taken from PubChem BioAssay.
A number with no mark means an inactive call. Calls of active or inactive are those of the source.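 How the source made its calls: active means z-score of at least 1.8 in each of two replicates, scored against plate mean and spread of sample wells; inactive means the rest.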

Test: galactose survival enhancers in mitochondrial complex I cybrids – cell-based, galactose medium, ATP luminescence, primary screen (AID 1645843);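 further: positive z means more ATP and so rescue of galactose-driven cybrid death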
Conditions: complex I mutant cybrid cells, 72 h, hits give high values
Compound `COc1ccc(F)c(-c2cnc(C)[nH]2)c1` has a z-score of -0.545.
Compound `CCCOC1CCCN(C2CCN(c3ccc(F)c(F)c3)CC2)C1` (stereo not given) has a z-score of -0.725.
With `Cc1nsc(NC(=O)N2CCCC(C)(CO)C2)n1` (stereo not given) the z-score was -0.515.
`CCCCCC(=O)N1CCC(n2cc(C3CCCCC3)nn2)CC1` gave a z-score of -0.415.
Compound `COc1cccc(-n2cc(-c3ccnc(N4CCCN(C(C)=O)CC4)n3)cn2)c1` has a z-score of -1.14.
Compound `CCCCc1ncc(-c2nc3ccc(C)cc3c(C(=O)N(C)CC)c2C)cn1` has a z-score of -0.54.
With `CCN(CC)C(=O)c1cc(-c2cnc(C(C)C)nc2)nc2c(C)cccc12` the z-score was -1.09.
With `OCC1CCCN(C2CCN(c3ncnc4sccc34)CC2)C1` (stereo not given) the z-score was 1.
Compound `Nc1ncc(-c2ccc(Cl)cc2Cl)cn1` has a z-score of -0.065.
With `CCn1ccnc1CN(C)Cc1ccc(-c2nc(C(F)(F)F)c(C)c(=O)[nH]2)cc1` the z-score was 0.66.
`Cc1nsc(NC(=O)N2CCCN(c3ccc(F)cc3)CC2)n1` gave a z-score of -0.27.
For `O=C(Nc1n[nH]c(-c2ccco2)n1)N1CCc2c([nH]c3ccccc23)C1`, the z-score was -0.135.
Compound `Cc1c(C(F)(F)F)nc(-c2ccc(CN3CCN(C)C(=O)C3)cc2)[nH]c1=O` has a z-score of -0.5.
Compound `COc1nccnc1-c1ccc2c(c1)OCO2` has a z-score of 0.365.
`CNCCCNC1CCN(c2ccc(-c3cccc(F)c3)cc2)CC1` showed a z-score of -1.3.
In the case of `COc1ccc(CNCC2COCCO2)cc1OC` (stereo not given), the z-score is reported as 3.29 (active).
Compound `COC(=O)CN1CCN(c2cc(OC)ncn2)CC1=O` has a z-score of -0.535.
`c1ccc(-n2cc(-c3ccnc(NCc4cnc5ccccn45)n3)cn2)cc1` showed a z-score of -1.09.
For `CCCCC(CO)NC(C)CCc1ccc(O)cc1` (stereo not given), the z-score was -0.565.
`CCC(CC)(CCC#N)CNC1COC2(CCCC2)C1` (stereo not given) showed a z-score of -0.555.
For `CC(CCCC(C)(C)O)CCNCC1(c2ccccc2)CCOCC1` (stereo not given), the z-score was -0.5.
With `CC(CCN1CCC(n2cc(CO)nn2)CC1)CC(C)(C)C` (stereo not given) the z-score was -0.48.
`CCCn1cc(-c2ccnc(NCc3cn4cccc(C)c4n3)n2)c(C)n1` showed a z-score of -1.07.
`CC(CCN1CCC(n2cc(CCO)nn2)CC1)CC(C)(C)C` (stereo not given) showed a z-score of -0.485.
For `CC1(C)C2(c3nc(Cc4c(F)cccc4Cl)no3)CC[C@@]1(C)C(=O)O2`, the z-score was -0.525.
In the case of `CC(C)c1cc(C(=O)N2CCCC(c3ccccc3)C2)on1` (stereo not given), the z-score is reported as -0.55.
In the case of `CCC(CO)n1cnc2sc3c(c2c1=O)CCCCC3` (stereo not given), the z-score is reported as 1.99.
For `CCC1(CNC(=O)Nc2nc(C)ns2)CCC1`, the z-score was 1.42.
For `COc1ccc(CN2CCN(c3nccc(-c4c(C)nn(C)c4C)n3)CC2=O)cc1`, the z-score was 1.14.
With `COC(=O)CCC1CCN(C(=O)CCC(C)C)CC1` the z-score was -0.56.
Work on `CN1CCN(Cc2cnc3ccccc3c2)CC1CCO` (stereo not given) yielded a z-score of 0.
`COc1cccc(-n2cc(-c3ccnc(N(C)Cc4cccnc4)n3)cn2)c1` showed a z-score of 0.62.
`O=C(CC1CCCCCC1)N1CCC(n2cc(-c3ccccn3)nn2)CC1` gave a z-score of -0.34.
With `COC(=O)c1ccc(N2CCC(c3ccccc3Cl)C2)nc1` (stereo not given) the z-score was 0.895.
For `CCCCC1C(=O)N(C)CCN1C(=O)Nc1nnc(C(C)(C)C)s1` (stereo not given), the z-score was -0.33.
Compound `CCCC[C@@H]1C[C@@H]1C(=O)N1CCC(n2cc(C3CCCCC3)nn2)CC1` has a z-score of 1.86.
Work on `Cc1cn(CC(=O)Nc2cnn(C)n2)nc1-c1cccs1` yielded a z-score of 0.735.
Compound `Cc1ccc2c(C(=O)N3CCN(C)C(=O)C3C)cc(-c3cnn(C(C)C)c3)nc2c1` (stereo not given) has a z-score of -0.56.
For `O=c1cc(-c2ccccc2Cl)nc(-c2ccc(CN3CCC[C@@H](O)C3)cc2)[nH]1`, the z-score was -0.605.
In the case of `Cc1ccc2c(C(=O)N3CCCCC3)cc(-c3cnn(C(C)C)c3)nc2c1`, the z-score is reported as -0.385.
